In assay [1] the target is Cytochrome P450 3A4 (Homo sapiens) (UniProt P08684). The experiment in a line: qHTS Assay for Inhibitors and Substrates of Cytochrome P450 3A4 (AID 884). Further: nearly all actives have a fitted effect of over 50% in size. Further: potency means the concentration at half of the fitted maximal effect. The gist of the method: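 Luminescent readout of luciferin produced by CYP3A4 (20 nM) dealkylation of Luciferin-PPXE, 25 uM (its KM). NADPH-driven reaction ran 60 min at RT after 10 min compound preincubation; data scaled to 57 uM ketoconazole as 100% inhibition.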
Cytochrome P450 3A4 (Homo sapiens), sequence (P08684 whole entry, looked up): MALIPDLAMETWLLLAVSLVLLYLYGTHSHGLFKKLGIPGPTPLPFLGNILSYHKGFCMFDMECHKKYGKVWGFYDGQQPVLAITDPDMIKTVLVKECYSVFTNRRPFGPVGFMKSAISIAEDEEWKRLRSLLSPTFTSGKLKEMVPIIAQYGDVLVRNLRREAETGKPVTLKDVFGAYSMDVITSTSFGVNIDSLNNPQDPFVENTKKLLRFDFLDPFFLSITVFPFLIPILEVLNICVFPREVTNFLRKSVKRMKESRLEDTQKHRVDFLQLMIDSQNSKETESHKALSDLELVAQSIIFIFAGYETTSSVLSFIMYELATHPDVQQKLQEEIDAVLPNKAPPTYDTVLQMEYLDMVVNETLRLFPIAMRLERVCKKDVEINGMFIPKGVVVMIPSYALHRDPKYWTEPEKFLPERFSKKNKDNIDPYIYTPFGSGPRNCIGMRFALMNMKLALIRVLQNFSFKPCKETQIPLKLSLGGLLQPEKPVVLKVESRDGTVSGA

For assay [2] the target is unchanged. The experiment in a line: qHTS Assay for Activators of Cytochrome P450 3A4 (AID 885). Further: nearly all actives have a fitted effect of over 65% in size. The gist of the method: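 Luminescent readout of luciferin formed from 25 uM Luciferin-PPXE (KM level) by 20 nM CYP3A4 in 200 mM KPO4, with 60 min NADPH-driven reaction at room temperature after 10 min compound exposure. Ketoconazole (57 uM) defined 100% inhibition.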
(qHTS replaces the single test concentration by a dilution series.)

Assay [3] concerns the target Ubiquitin carboxyl-terminal hydrolase 1 (Homo sapiens) (UniProt O94782). In words: Inhibitors of USP1/UAF1: Pilot qHTS (AID 504865). Further: nearly all actives have a fitted effect of over 35% in size. Further: potency means the concentration at half of the fitted maximal effect. The gist of the method:
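Kinetic fluorescence assay: 1nM USP1/UAF1, 15 min compound preincubation, then 150nM Ub-Rho; 480/540 nm.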

The target of assay [4] is DNA dC->dU-editing enzyme APOBEC-3G (Homo sapiens) (UniProt Q9HC16). In words: qHTS for inhibitors of Vif-A3G interactions: Validation (AID 588379). Further: 0% is about no effect. Summed up:
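Yellow fluorescence (Ex 488, Em 500-530) of Vif-coexpressing HeLa A3G-eYFP cells, scanned by Acumen cytometer, reports blocked A3G degradation. Cells plated at 700/well overnight at 37 deg C before compound addition, then a further overnight compound incubation at 37 deg C.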

The nature of assay [5]: Confirmation and Secondary Assay for Modulators of Hemoglobin Beta Chain Splicing at IVS2 654 locus (AID 910).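 Further: per-well total GFP intensity by laser scanning cytometry after 2-day treatment; % of control where 0% means no effect.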 The gist of the method:
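HeLa cells stably carrying EGFP interrupted by mutant beta-globin IVS2-654 intron (CMV-driven) were treated with compound for 2 days at 37C; corrected splicing was scored as total peak GFP intensity per well (488 nm excitation, 500-520 nm emission).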

Assay [6] in a line: Confirmation and Secondary Assay for Modulators of Hemoglobin Beta Chain Splicing at IVS2 705 locus (AID 930).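 Further: HeLa cells stably expressing the EGFP-705 splicing reporter; % of control where 0% means no effect.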 The gist of the method: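 HeLa cells stably carrying EGFP interrupted by mutant beta-globin IVS2-705 intron (CMV-driven) were seeded at 500 cells/well, treated next day with compound for 2 days at 37C; corrected splicing restores EGFP, read as total peak GFP intensity per well.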

The nature of assay [7]: qHTS profiling for inhibitors of Plasmodium falciparum proliferation (AID 504749). Further: potency means the concentration at half of the fitted maximal effect.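 On activity, negative = inhibition: 0% = DMSO vehicle and full inhibition = artemisinin control.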 On all read-outs here: nearly all actives have a fitted effect of over 60% in size. The conditions noted are these: P. falciparum in erythrocytes, SYBR Green DNA, 72 h; for activity, negative = inhibition: at 28.7 µM (top of the series). The gist of the method: (§1)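 Fluorescence of SYBR Green-bound parasite DNA, read at 485/535 nm, served as the growth measure. Infected erythrocytes were cultured with compound 72 h; artemisinin (0.29 uM) and DMSO wells defined the normalization range.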

The next assay deals with AA1029. Described as above. The conditions noted are these: P. falciparum in erythrocytes, SYBR Green DNA, 72 h; series mostly up to 28.7 µM. The gist of the method: as §1
For a further assay, the system named is ATS189. Described as above. The conditions noted are these: P. falciparum in erythrocytes, SYBR Green DNA, 72 h; series mostly up to 28.7 µM. Summed up: as §1
The test system of a further assay is CP185. The description is as above. The conditions noted are these: P. falciparum in erythrocytes, SYBR Green DNA, 72 h; series mostly up to 28.7 µM. The gist of the method:
as §1

A further assay concerns CP201. The assay is described as above. The conditions noted are these: P. falciparum in erythrocytes, SYBR Green DNA, 72 h; series mostly up to 28.7 µM. Summed up: as §1
Another assay relates to CP238. The description is as above. Conditions: P. falciparum in erythrocytes, SYBR Green DNA, 72 h; series mostly up to 28.7 µM. The gist of the method:
as §1

A further assay has as its system CP252. The description is as above. The conditions noted are these: P. falciparum in erythrocytes, SYBR Green DNA, 72 h; series mostly up to 28.7 µM. The gist of the method: as §1
A further assay has as its system CP265. The description is as above. Conditions: P. falciparum in erythrocytes, SYBR Green DNA, 72 h; series mostly up to 28.7 µM. The gist of the method: as §1
Another assay relates to CP286. Described as above. Conditions: P. falciparum in erythrocytes, SYBR Green DNA, 72 h; series mostly up to 28.7 µM. Summed up: as §1
The next assay deals with CP305. Described as above. Conditions: P. falciparum in erythrocytes, SYBR Green DNA, 72 h; series mostly up to 28.7 µM. The gist of the method:
as §1

The next assay deals with CP315. The description is as above. Conditions: P. falciparum in erythrocytes, SYBR Green DNA, 72 h; series mostly up to 28.7 µM. The gist of the method:
as §1

For the next assay, the system named is CP325. Described as above. Conditions: P. falciparum in erythrocytes, SYBR Green DNA, 72 h; series mostly up to 28.7 µM. Summed up: as §1
In a further assay the test system is FAB9. Described as above. Conditions: P. falciparum in erythrocytes, SYBR Green DNA, 72 h; series mostly up to 28.7 µM. Summed up:
as §1

The subject of another assay is JCK. The assay is described as above. Conditions: P. falciparum in erythrocytes, SYBR Green DNA, 72 h; series mostly up to 28.7 µM. Summed up: as §1

Inconclusive results are not listed. The source made the active and inactive calls. The call rests on the fitted dose curve; in most records, active means well fitted curve in the direction sought with a large enough effect; inconclusive means small, poorly fitted or top-dose-only effect, or another doubt; inactive means no such curve, though single readings can be large; an effect the other way counts as inactive or inconclusive. Bridge positions count the residues as written; N and C are the ends. Square brackets hold non-standard residues; d marks the D form. Peptide text beside a SMILES is read from it. * marks the point of attachment. ξ: configuration not given here. ξDab(CH2SO3H) = NC(CCNCS(=O)(=O)O)C(=O)O; Heptanoyl(6-Me) = CC(C)CCCCC(=O)*; Dab = NCC[CH](N)C(=O)O

Ubiquitin carboxyl-terminal hydrolase 1 (Homo sapiens), sequence (O94782 whole entry, looked up): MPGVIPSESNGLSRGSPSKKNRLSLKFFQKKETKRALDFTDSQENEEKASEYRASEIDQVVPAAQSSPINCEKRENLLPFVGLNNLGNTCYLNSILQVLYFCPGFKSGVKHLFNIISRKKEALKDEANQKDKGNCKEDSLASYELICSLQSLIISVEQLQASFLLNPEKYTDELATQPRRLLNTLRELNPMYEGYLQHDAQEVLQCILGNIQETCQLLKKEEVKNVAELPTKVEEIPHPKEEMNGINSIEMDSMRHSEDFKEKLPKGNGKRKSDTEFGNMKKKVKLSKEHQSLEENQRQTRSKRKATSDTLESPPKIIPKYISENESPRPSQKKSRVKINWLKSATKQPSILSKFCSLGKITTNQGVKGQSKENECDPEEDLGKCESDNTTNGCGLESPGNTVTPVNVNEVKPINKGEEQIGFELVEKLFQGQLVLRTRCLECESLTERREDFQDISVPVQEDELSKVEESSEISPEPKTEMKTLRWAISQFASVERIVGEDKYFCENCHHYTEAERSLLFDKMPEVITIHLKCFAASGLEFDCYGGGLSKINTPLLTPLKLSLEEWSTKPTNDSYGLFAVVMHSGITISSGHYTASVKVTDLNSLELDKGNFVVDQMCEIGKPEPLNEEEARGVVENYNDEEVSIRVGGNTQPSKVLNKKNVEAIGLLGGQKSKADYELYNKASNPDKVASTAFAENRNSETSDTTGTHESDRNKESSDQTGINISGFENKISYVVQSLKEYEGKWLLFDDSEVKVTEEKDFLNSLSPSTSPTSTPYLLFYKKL
DNA dC->dU-editing enzyme APOBEC-3G (Homo sapiens), sequence (Q9HC16 whole entry, looked up): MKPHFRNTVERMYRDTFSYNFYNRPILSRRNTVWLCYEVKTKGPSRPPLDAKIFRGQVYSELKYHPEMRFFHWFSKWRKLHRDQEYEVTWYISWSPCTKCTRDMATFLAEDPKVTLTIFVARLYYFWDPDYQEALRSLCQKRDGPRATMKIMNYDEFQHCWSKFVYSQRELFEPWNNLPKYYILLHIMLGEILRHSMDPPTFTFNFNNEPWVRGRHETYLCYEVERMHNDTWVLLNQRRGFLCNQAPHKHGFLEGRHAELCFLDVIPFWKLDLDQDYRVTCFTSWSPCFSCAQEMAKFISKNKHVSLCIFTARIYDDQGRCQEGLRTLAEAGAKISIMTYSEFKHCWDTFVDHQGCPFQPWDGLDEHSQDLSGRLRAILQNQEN

Take `O=C(/C=C/c1ccc(O)cc1)c1c(O)cc(O)cc1O`: the Potency in assay [1] was 7.94 µM (active). The Potency entry in assay [2], in [3] and in [4] was “inactive” throughout.

Regarding `CCC(C)C1NC(=O)C(CCNCS(=O)(=O)O)NC(=O)C(NC(=O)C(CCNCS(=O)(=O)O)NC(=O)C(NC(=O)C(CCNCS(=O)(=O)O)NC(=O)CCCCC(C)C)C(C)O)CCNC(=O)C(C(C)O)NC(=O)C(CCNCS(=O)(=O)O)NC(=O)C(CCNCS(=O)(=O)O)NC(=O)C(C(C)CC)NC1=O` (stereo unspecified) ({Heptanoyl(6-Me)}-[ξDab(CH2SO3H)]T[ξDab(CH2SO3H)][Dab][ξDab(CH2SO3H)]II[ξDab(CH2SO3H)][ξDab(CH2SO3H)]T; lactam 4-C; configuration not given here), the Potency entry (in assay [1]; with AA1029; in the assay on ATS189; with CP185; in the assay with CP201; in the assay on CP238) was “inactive” each time. For the same compound, the Potency result in the assay on CP252, in the assay on CP265, with CP286, in the assay on CP305, in the assay with CP315 and in the assay on CP325 was “inactive” in each case. Moreover, the Potency entry in the assay with FAB9 and in the assay with JCK was “inactive” in each case. For the same compound, the result in [5] and in [6] was inactive. Moreover, in [3], the Potency is 44.7 µM (active). The activity, negative = inhibition in [7] (parasite line A) is -19.4% (inactive); in assay [7] (parasite line B), 8.48% (inactive).

As to `Cc1ccc2oc(-c3ccccc3)cc(=O)c2c1`, the Potency result in assay [3] and in assay [4] was “inactive” throughout.

Regarding `CCOc1ccc(/C=C/C(=O)c2cccs2)cc1`, the Potency result in [1], in assay [3] and in [4] was “inactive” in each case.

As to `O=C(OCC1OC(OC(=O)c2cc(O)c(O)c(OC(=O)c3cc(O)c(O)c(O)c3)c2)[C@@H](OC(=O)c2cc(O)c(O)c(OC(=O)c3cc(O)c(O)c(O)c3)c2)C(OC(=O)c2cc(O)c(O)c(OC(=O)c3cc(O)c(O)c(O)c3)c2)C1OC(=O)c1cc(O)c(O)c(OC(=O)c2cc(O)c(O)c(O)c2)c1)c1cc(O)c(O)c(OC(=O)c2cc(O)c(O)c(O)c2)c1` (stereo partly specified), the Potency in [1] was 3.98 µM (active); in assay [3], 3.98 µM (active); in [7] (parasite line A), 2.51 µM (active); in assay [7] (parasite line B), 3.55 µM (active); in the assay with AA1029, 2.51 µM (active); in the assay with ATS189, 2.51 µM (active). For the same compound, the Potency is 2.82 µM (active) in the assay on CP185; 4.78 µM (active) with CP201; 2.51 µM (active) in the assay with CP238; 2.51 µM (active) with CP252; 2.51 µM (active) in the assay with CP265; 2.24 µM (active) in the assay on CP286. Further, the Potency was 3.38 µM (active) in the assay on CP305; 5.36 µM (active) in the assay on CP315; 3.01 µM (active) with CP325; 11.2 µM (active) in the assay with FAB9; 10 µM (active) in the assay with JCK. Further, in assay [5], the call was inactive.

These data come from PubChem BioAssay (NCATS).
